# Reference: article PMC7862700, “An all-to-all approach to the identification of sequence-specific readers for epigenetic DNA modifications on cytosine”
# Key:
# Assay in all cases: DAPPL (digital affinity profiling via proximity ligation, sequencing); 10 mM Tris-HCl pH 7.5, 50 mM NaCl, 1 mM DTT, 4% glycerol, room temperature, 30 min; GST-TFs on glutathione beads, 16-mer random dsDNA library, 0.1% formaldehyde crosslink after washing; high values mean tight binding
# FLI1 = target: T1, FLI1 (Homo sapiens, UniProt Q01543 1-452); settings: protein: recombinant; tags: N-terminal GST; dsDNA, one strand shown
# T1 sequence: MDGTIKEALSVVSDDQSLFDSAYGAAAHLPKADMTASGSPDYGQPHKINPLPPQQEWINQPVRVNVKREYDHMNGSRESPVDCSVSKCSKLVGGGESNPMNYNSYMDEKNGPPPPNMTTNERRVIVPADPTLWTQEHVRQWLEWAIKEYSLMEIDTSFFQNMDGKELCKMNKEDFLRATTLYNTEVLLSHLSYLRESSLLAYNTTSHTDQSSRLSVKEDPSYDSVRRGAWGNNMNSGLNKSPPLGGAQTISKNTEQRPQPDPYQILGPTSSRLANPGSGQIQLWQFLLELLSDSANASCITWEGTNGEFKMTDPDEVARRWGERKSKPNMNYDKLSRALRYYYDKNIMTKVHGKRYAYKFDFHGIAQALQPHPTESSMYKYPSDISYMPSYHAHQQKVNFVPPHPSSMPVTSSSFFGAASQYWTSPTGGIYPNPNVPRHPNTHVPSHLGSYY
# In short: (§1)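 GST fusions of human transcription factors were expressed in yeast and captured with glutathione beads. Once given DNA barcodes and pooled alongside a tag-only sample, they were incubated for 30 min at room temperature with 200 nmole of a random double-stranded 16-mer DNA library in Tris/NaCl/DTT/glycerol buffer, then washed, crosslinked (0.1% formaldehyde), proximity-ligated, PCR-amplified and sequenced on an Illumina NextSeq500. The binding signal of each hexamer is its read frequency for a factor divided by its frequency for the tag-only sample.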
# ELK1 = target: T2, ELK1 (Homo sapiens, UniProt P19419 1-428); settings: protein: recombinant; tags: N-terminal GST; dsDNA, one strand shown
# T2 sequence: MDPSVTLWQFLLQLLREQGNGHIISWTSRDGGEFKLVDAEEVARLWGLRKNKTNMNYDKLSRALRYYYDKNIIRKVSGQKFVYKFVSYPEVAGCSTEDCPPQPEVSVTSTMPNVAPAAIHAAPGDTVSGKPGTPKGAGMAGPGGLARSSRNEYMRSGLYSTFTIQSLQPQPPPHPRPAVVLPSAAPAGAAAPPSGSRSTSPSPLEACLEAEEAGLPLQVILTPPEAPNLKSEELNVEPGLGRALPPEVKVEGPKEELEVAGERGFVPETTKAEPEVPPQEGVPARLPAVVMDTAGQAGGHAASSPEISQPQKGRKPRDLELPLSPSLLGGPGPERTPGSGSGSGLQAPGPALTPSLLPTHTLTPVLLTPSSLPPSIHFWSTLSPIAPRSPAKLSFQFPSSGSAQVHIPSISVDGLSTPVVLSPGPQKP
# In short: as §1
# GABPA = target: T3, GABPA (Homo sapiens, UniProt Q06546 1-454); settings: protein: recombinant; tags: N-terminal GST; dsDNA, one strand shown
# T3 sequence: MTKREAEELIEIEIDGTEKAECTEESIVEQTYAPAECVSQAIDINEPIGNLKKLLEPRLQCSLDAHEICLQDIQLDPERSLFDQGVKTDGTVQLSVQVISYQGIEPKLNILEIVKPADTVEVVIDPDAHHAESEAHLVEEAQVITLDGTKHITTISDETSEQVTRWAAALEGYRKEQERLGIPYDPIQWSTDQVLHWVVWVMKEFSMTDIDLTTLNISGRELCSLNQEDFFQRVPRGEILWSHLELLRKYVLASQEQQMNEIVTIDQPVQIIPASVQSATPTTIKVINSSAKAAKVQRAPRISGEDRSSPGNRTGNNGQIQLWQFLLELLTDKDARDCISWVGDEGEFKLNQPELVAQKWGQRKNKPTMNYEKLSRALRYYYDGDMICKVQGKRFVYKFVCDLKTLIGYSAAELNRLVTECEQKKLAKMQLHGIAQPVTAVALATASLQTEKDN
# In short: as §1
# ERG = target: T4, ERG (Homo sapiens, UniProt P11308 1-479); settings: protein: recombinant; tags: N-terminal GST; dsDNA, one strand shown
# T4 sequence: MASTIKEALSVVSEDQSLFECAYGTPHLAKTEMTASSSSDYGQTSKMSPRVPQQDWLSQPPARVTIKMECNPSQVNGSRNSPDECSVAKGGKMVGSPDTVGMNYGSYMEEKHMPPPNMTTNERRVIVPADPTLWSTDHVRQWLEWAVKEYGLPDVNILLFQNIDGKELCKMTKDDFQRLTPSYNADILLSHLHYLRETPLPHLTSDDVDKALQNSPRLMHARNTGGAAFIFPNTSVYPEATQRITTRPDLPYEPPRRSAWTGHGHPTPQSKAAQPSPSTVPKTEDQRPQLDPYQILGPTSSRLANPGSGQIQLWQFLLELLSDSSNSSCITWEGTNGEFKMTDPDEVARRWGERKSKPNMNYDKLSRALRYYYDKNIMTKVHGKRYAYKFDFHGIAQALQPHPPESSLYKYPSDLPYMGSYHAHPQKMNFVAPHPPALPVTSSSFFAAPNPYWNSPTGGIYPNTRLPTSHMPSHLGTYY
# In short: as §1
# ELF1 = ELF1 (Homo sapiens, UniProt P32519 1-619); settings: protein: recombinant; tags: N-terminal GST; dsDNA, one strand shown
# Sequence of ELF1 (P32519 whole entry): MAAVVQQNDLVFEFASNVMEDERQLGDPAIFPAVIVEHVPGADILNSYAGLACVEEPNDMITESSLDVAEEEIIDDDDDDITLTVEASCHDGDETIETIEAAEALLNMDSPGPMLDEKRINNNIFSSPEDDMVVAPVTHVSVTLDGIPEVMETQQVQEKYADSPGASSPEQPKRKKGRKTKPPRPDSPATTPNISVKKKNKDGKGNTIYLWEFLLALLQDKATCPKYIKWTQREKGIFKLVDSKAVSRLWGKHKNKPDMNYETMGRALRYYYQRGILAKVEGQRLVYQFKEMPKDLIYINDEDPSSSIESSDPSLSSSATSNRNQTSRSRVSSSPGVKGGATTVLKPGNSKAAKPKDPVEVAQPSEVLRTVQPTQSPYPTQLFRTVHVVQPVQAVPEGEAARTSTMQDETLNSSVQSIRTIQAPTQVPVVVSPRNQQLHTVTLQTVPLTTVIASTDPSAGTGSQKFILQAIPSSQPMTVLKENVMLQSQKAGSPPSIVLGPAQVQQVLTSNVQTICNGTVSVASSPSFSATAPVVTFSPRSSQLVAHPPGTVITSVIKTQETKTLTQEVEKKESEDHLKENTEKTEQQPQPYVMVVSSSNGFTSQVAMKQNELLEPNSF
# In short: as §1
# EHF = target: T5, EHF (Homo sapiens, UniProt Q9NZC4 1-300); settings: protein: recombinant; tags: N-terminal GST; dsDNA, one strand shown
# T5 sequence: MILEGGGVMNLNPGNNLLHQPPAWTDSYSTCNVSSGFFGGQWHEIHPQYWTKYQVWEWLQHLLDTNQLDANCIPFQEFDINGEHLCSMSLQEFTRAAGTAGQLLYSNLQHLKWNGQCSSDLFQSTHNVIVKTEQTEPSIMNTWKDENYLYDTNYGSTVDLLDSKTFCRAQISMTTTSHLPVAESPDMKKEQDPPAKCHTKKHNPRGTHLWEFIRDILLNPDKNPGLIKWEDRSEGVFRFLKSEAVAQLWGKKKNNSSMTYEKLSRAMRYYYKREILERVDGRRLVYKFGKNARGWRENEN
# In short: as §1
# SPI1 = SPI1 (Homo sapiens, UniProt P17947 1-270); settings: protein: recombinant; tags: N-terminal GST; dsDNA, one strand shown
# In short: as §1
# SPIB = SPIB (Homo sapiens, UniProt Q01892 1-262); settings: protein: recombinant; tags: N-terminal GST; dsDNA, one strand shown
# Sequence of SPIB (Q01892 whole entry): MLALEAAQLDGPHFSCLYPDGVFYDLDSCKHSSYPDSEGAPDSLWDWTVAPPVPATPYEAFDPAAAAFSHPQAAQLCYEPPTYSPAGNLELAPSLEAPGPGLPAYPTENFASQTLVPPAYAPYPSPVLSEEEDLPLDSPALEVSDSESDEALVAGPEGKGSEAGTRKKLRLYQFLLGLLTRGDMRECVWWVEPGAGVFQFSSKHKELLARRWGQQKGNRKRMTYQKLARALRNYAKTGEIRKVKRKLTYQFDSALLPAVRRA
# In short: as §1
# ELK3 = target: T6, ELK3 (Homo sapiens, UniProt P41970 1-407); settings: protein: recombinant; tags: N-terminal GST; dsDNA, one strand shown
# T6 sequence: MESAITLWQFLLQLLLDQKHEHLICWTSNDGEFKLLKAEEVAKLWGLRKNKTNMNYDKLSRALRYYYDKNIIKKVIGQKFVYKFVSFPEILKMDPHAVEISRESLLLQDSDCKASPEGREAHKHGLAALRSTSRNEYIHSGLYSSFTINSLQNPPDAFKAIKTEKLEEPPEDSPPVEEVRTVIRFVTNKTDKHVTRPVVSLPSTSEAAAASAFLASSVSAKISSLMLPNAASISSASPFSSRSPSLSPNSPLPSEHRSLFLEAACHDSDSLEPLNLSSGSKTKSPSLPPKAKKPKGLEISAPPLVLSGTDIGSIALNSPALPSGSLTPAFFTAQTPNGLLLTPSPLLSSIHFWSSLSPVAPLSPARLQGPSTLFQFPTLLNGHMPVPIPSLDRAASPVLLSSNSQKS
# In short: as §1
# FEV = target: T7, FEV (Homo sapiens, UniProt Q99581 1-238); settings: protein: recombinant; tags: N-terminal GST; dsDNA, one strand shown
# T7 sequence: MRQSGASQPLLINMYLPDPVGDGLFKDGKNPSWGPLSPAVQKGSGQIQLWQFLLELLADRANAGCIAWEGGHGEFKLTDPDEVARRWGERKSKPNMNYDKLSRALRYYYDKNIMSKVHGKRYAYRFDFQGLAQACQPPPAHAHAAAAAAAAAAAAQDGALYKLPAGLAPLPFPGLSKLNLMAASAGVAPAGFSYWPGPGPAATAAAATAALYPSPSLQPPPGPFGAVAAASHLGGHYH
# In short: as §1
# ETV5 = ETV5 (Homo sapiens, UniProt P41161 1-510); settings: protein: recombinant; tags: N-terminal GST; dsDNA, one strand shown
# Sequence of ETV5 (P41161 whole entry): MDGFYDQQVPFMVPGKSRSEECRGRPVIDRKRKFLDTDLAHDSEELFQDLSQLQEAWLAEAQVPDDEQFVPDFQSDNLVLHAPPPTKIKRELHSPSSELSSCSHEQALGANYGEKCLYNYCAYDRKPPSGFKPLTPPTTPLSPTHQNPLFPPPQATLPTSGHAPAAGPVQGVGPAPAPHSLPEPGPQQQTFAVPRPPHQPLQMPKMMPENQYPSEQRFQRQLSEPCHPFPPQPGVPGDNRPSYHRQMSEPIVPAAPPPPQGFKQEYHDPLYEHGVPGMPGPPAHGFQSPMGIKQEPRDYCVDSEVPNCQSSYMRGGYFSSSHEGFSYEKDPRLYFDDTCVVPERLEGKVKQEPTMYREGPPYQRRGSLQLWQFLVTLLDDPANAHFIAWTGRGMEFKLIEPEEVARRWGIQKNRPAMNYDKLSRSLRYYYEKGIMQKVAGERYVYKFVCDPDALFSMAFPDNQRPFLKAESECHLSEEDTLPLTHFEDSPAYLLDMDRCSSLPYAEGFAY
# In short: as §1
# HSF1 = HSF1 (Homo sapiens, UniProt Q00613 1-529); settings: protein: recombinant; tags: N-terminal GST; chain copies: 3; dsDNA, one strand shown
# Sequence of HSF1 (Q00613 whole entry): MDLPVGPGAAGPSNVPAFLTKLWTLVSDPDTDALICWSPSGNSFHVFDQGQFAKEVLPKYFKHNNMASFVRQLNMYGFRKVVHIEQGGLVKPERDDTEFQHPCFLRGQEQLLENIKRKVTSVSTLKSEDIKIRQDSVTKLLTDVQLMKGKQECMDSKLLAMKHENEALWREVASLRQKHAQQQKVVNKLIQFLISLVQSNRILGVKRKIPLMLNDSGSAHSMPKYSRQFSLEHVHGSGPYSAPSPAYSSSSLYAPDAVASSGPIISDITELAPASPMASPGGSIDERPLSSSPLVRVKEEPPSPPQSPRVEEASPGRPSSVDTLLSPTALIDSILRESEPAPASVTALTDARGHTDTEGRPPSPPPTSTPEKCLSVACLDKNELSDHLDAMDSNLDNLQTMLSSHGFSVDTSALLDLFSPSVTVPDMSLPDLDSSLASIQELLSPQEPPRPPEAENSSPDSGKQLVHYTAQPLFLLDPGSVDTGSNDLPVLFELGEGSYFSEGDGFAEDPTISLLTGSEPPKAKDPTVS
# In short: as §1
# SPIC = target: T8, SPIC (Homo sapiens, UniProt Q8N5J4 1-248); settings: protein: recombinant; tags: N-terminal GST; dsDNA, one strand shown
# T8 sequence: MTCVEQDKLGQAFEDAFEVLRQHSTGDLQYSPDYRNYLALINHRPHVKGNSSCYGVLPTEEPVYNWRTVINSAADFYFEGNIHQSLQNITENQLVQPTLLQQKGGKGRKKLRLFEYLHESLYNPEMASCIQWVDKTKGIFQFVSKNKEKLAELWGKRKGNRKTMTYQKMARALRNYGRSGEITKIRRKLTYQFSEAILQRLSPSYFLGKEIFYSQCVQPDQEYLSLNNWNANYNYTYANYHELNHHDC
# In short: as §1
# ELF4 = ELF4 (Homo sapiens, UniProt Q99607 1-663); settings: protein: recombinant; tags: N-terminal GST; dsDNA, one strand shown
# Sequence of ELF4 (Q99607 whole entry): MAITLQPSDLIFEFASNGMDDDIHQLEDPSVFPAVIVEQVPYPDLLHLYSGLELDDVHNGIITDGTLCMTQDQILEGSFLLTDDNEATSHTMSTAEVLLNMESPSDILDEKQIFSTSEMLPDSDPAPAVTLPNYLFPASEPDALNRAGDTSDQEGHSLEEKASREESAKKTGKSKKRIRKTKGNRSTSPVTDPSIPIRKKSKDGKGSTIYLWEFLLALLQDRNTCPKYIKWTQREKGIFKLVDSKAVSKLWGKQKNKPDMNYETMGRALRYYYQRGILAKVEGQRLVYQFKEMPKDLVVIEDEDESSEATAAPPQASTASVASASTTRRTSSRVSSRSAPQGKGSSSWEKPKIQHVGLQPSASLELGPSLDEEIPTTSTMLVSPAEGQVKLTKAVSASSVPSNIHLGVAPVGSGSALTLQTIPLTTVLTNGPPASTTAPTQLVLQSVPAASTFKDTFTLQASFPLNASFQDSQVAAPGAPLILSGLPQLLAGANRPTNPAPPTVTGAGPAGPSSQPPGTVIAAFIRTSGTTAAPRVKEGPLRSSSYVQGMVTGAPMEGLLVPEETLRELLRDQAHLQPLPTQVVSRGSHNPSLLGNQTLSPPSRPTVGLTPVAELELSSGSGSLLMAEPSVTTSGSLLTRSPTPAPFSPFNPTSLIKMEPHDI
# In short: as §1
# ELK4 = target: T9, ELK4 (Homo sapiens, UniProt P28324-2 1-405); settings: protein: recombinant; tags: N-terminal GST; dsDNA, one strand shown
# T9 sequence: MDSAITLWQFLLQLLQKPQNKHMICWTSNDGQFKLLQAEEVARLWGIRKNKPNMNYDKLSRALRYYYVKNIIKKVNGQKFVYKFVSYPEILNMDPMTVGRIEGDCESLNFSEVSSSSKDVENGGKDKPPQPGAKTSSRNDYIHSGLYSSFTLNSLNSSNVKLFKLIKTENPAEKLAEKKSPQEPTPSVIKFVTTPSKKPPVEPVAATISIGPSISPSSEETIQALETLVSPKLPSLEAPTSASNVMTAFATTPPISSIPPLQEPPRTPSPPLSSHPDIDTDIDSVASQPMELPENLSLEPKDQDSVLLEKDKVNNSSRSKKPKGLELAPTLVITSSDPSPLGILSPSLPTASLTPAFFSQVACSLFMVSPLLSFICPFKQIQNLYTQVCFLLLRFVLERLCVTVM
# In short: as §1
# ETV2 = target: T10, ETV2 (Homo sapiens, UniProt O00321 1-342); settings: protein: recombinant; tags: N-terminal GST; dsDNA, one strand shown
# T10 sequence: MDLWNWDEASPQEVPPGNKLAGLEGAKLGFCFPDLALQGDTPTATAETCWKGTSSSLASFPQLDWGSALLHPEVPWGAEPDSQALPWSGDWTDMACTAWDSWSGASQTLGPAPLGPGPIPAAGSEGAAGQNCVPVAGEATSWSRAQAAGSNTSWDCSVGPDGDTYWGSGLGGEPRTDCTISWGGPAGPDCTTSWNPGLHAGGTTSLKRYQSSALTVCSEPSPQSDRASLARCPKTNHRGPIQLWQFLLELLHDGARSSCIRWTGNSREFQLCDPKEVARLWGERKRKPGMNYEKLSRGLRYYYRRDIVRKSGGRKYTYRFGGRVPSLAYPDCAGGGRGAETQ
# In short: as §1
# ELF3 = target: T11, ELF3 (Homo sapiens, UniProt P78545 1-371); settings: protein: recombinant; tags: N-terminal GST; dsDNA, one strand shown
# T11 sequence: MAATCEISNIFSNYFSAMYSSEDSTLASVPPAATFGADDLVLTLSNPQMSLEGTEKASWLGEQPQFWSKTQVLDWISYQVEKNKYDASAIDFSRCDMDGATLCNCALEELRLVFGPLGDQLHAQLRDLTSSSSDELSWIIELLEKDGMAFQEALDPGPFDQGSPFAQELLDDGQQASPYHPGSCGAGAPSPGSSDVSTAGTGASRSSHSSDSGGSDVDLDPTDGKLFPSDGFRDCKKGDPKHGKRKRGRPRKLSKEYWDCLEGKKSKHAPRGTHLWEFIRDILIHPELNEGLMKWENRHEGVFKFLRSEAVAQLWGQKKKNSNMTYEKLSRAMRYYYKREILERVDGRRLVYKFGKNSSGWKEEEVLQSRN
# In short: as §1
# CRX = CRX (Homo sapiens, UniProt O43186 1-299); settings: protein: recombinant; tags: N-terminal GST; dsDNA, one strand shown
# Sequence of CRX (O43186 whole entry): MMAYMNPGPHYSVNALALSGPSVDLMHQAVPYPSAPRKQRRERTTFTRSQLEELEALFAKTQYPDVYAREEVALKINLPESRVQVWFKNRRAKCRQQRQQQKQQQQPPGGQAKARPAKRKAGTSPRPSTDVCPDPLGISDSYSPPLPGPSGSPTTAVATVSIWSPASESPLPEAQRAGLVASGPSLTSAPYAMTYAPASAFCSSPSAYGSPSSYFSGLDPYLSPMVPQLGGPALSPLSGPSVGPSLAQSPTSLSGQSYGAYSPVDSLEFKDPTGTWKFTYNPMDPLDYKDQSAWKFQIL
# In short: as §1
# ETV1 = ETV1 (Homo sapiens, UniProt P50549 1-477); settings: protein: recombinant; tags: N-terminal GST; dsDNA, one strand shown
# Sequence of ETV1 (P50549 whole entry): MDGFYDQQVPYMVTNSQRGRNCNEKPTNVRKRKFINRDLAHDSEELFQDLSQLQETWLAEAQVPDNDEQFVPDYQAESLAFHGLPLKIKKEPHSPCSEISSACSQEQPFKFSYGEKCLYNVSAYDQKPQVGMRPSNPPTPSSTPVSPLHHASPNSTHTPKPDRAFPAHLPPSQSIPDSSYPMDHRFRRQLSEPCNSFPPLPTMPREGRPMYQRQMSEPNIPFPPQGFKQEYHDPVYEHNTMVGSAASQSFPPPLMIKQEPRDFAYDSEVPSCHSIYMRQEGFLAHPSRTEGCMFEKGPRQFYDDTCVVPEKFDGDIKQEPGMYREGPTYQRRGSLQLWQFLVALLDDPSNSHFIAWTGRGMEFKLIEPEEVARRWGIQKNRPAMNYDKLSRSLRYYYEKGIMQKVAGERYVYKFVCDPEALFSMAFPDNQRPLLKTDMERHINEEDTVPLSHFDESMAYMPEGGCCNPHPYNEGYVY
# In short: as §1
sequence,measurement,setting,value
TTCCTC,binding signal,FLI1,"2.26 fold enrichment (6-mer frequency, TF over GST control)"
same,binding signal,ELK1,"2.09 fold enrichment (6-mer frequency, TF over GST control)"
same,binding signal,GABPA,"2.1 fold enrichment (6-mer frequency, TF over GST control)"
same,binding signal,ERG,"2.21 fold enrichment (6-mer frequency, TF over GST control)"
same,binding signal,ELF1,"2.12 fold enrichment (6-mer frequency, TF over GST control)"
same,binding signal,EHF,"2.32 fold enrichment (6-mer frequency, TF over GST control)"
same,binding signal,SPI1,"4.31 fold enrichment (6-mer frequency, TF over GST control)"
same,binding signal,SPIB,"2.26 fold enrichment (6-mer frequency, TF over GST control)"
same,binding signal,ELK3,"2.3 fold enrichment (6-mer frequency, TF over GST control)"
same,binding signal,FEV,"2.13 fold enrichment (6-mer frequency, TF over GST control)"
same,binding signal,ETV5,"2.47 fold enrichment (6-mer frequency, TF over GST control)"
same,binding signal,HSF1,"1.61 fold enrichment (6-mer frequency, TF over GST control)"
same,binding signal,SPIC,"2.72 fold enrichment (6-mer frequency, TF over GST control)"
same,binding signal,ELF4,"2.16 fold enrichment (6-mer frequency, TF over GST control)"
same,binding signal,ELK4,"2.1 fold enrichment (6-mer frequency, TF over GST control)"
same,binding signal,ETV2,"2.39 fold enrichment (6-mer frequency, TF over GST control)"
same,binding signal,ELF3,"2.06 fold enrichment (6-mer frequency, TF over GST control)"
same,binding signal,CRX,"1.43 fold enrichment (6-mer frequency, TF over GST control)"
same,binding signal,ETV1,"2.27 fold enrichment (6-mer frequency, TF over GST control)"
